The test system of assay [1] is Klebsiella pneumoniae. As to conditions: Concentration 32 ug.mL-1;; ASSAY_TEST Inhibition of Bacterial Growth; detection method Absorption (OD600); MEDIA CAMHB; plate type 384well; NBS; CORNING #3640; time 18 hr.
The test system of assay [2] is Candida albicans. The settings on record: Concentration 32 ug.mL-1; ASSAY_TEST Inhibition of Fungal Growth; detection method Absorption (OD530).
The test system of assay [3] is Cryptococcus neoformans. The settings on record: Concentration 32 ug.mL-1; ASSAY_TEST Inhibition of Fungal Growth; detection method Resazurin; Absorption (OD600-OD570); plate type 384well; NBS; CORNING #3640. In general terms: Resazurin is reduced to fluorescent resorufin, in cell work by metabolically active cells.

Results with a measured potency or affinity are listed apart.

Usually Inhibition stands for the drop in the measured response relative to a control, in per cent. In the case of `O=C(Cn1nc2ccc(Sc3cccc(F)c3)nn2c1=O)Nc1cccc(C(F)(F)F)c1`, the Inhibition in assay [1] was 3.15%; in assay [2] it was 0.5%; in assay [3], -9.77%.

As for `Cc1cc(C)cc(Nc2nc(C)cc3nn(CC(=O)Nc4ccc(Cl)cc4)c(=O)n23)c1`, the Inhibition is 13.53% in assay [1], 5.41% in assay [2] and -4.1% in assay [3].

In the case of `CCCCN(CC)c1ccc2nnc(CCc3nc(-c4ccc(OCc5ccccc5)cc4)no3)n2n1`, the Inhibition in assay [1] is given as 10.12%; in assay [2] it was 5.5%; in assay [3], -16.46%.

`CCCCN(C)c1ccc2nnc(CCc3nc(-c4cccc(Br)c4)no3)n2n1`: the values for the Inhibition in assay [1], in assay [2] and in assay [3] were 13.86%, 15.05% and -17.7%, respectively.

`Cc1cc2nn(CC(=O)Nc3ccc(Cl)cc3)c(=O)n2c(Nc2ccc(F)c(C)c2)n1`: the values for the Inhibition in assay [1], in assay [2] and in assay [3] were 19.07%, 3.54% and -11.52%, respectively.

For the compound `COc1ccc(NC(=O)Cn2c(=O)c3nnc(C(C)C)n3c3ccccc32)cc1`, the figures for the Inhibition in assay [1], in assay [2] and in assay [3] were 10.47%, 4.15% and -13.18%, respectively.

For the compound `CCN(C(=O)Cn1nc2cc(C)nc(Nc3ccc(C)c(F)c3)n2c1=O)c1ccccc1`, the results for the Inhibition in assay [1], in assay [2] and in assay [3] were 13.32%, 0.56% and -6.91%, respectively.

`Cc1c(Cl)cccc1-n1ccn2c(=O)n(Cc3cccc(Cl)c3)nc2c1=O`: the Inhibition in assay [1] is reported as 5.86%; in assay [2], 2.56%; in assay [3], -15.28%.

For the compound `COc1cc(NC(=O)Cn2nc3ccc(SCc4ccc(Cl)cc4)nn3c2=O)cc(OC)c1`, the Inhibition in assay [1] is 1.27%; in assay [2] it was 5.86%; in assay [3] it was -31.85%.

Regarding `COc1cc(NC(=O)Cn2nc3ccc(C(=O)NCc4ccccc4)cn3c2=O)cc(OC)c1OC`, the Inhibition in assay [1] is reported as 1.38%; in assay [2], 5.58%; in assay [3], -8.4%.

For the origin of these results see ChEMBL document CHEMBL4513146, “CO-ADD screening of Karazin Kharkiv National University (Ukraine) compounds”.
